hNpr1 antagonist = human Npr1 receptor antagonism | P16066 | HEK293 hNpr1 GloSensor cGMP, ANP-stimulated luminescence | Potency, µM (top dose mostly 46.3 µM), for inactives: at the highest dose activity change, negative = inhibition, usual class: inhibitors | actives 1.6% (n = 76,000); calls by dose curve; also: nearly all actives have a fitted effect of over 60% in size
Target sequence (P16066 whole entry, looked up): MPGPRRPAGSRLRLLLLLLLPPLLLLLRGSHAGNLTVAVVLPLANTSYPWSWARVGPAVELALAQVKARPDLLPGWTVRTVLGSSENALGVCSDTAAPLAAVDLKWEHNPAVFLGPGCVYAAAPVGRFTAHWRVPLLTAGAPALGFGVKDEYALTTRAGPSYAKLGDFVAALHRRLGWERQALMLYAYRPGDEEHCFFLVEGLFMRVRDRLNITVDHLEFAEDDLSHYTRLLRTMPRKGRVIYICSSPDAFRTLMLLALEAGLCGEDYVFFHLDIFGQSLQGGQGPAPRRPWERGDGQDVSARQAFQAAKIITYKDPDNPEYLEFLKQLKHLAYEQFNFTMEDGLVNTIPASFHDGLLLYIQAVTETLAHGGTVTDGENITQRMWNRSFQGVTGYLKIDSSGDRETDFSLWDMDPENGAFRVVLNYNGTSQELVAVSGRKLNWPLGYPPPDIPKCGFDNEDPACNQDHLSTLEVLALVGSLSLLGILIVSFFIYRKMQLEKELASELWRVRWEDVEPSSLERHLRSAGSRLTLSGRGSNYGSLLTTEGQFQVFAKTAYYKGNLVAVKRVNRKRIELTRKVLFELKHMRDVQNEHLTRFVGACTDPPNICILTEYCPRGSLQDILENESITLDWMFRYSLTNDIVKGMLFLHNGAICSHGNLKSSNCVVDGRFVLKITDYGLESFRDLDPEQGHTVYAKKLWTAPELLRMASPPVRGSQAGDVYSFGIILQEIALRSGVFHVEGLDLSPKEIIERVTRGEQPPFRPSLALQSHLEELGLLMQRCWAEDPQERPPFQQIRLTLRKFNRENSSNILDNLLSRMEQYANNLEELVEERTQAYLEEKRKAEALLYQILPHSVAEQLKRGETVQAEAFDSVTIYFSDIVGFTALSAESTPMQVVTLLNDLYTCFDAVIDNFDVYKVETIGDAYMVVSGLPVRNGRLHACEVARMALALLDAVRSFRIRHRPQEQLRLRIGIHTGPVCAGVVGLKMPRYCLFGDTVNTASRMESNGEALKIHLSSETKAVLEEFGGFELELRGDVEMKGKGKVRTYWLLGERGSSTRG
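HEK293 cells stably expressing human Npr1 and cGMP GloSensor pGS-40F, loaded 2 h with 2% GloSensor reagent, given compound 30 min at room temperature. Luminescence read before and 20 min after 0.1 nM hNppA.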
HEK293 tox = kills HEK 293 cells; HEK 293 viability, ATP luminescence (CellTiter-Glo), 48-72 h; Potency, µM (top dose mostly 115 µM), for the others: top-dose activity change, negative = cytotoxicity, most hits filed as inhibitors; actives 6.6% (n = 94,000); AID 1345083; also: nearly all actives have a fitted effect of over 60% in size
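Pintool-delivered compounds were incubated with HEK 293 cells (250 cells/well) at 37 degree Celsius for 48 or 72 hr. ATP-dependent luminescence (CellTiter-Glo) then reported remaining viable cells.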
FLuc inh = Photinus pyralis luciferase inhibition. actives 2.5% (n = 76,000). AID 1347043. purified P. pyralis luciferase, luminescence, biochemical. P08659. Potency, µM (top dose mostly 115 µM), most hits filed as inhibitors; also: nearly all actives have a fitted effect of over 65% in size
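Inhibitors were tested against purified firefly luciferase in a biochemical, low-substrate format (both substrates at 10uM) and luminescence measured with a CCD imager.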
NIH3T3 tox = cytotoxic compounds in NIH 3T3 cells; NIH 3T3 viability, CellTiter-Glo ATP luminescence, 48-72 h; actives 4.3% (n = 94,000); Potency, µM (highest dose often 96.7 µM), without a hit: top-dose activity change, negative = cytotoxicity, most hits filed as inhibitors; also: nearly all actives have a fitted effect of over 55% in size
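Viability of NIH 3T3 cells after 48 or 72 hr compound treatment at 37 °C was assessed by CellTiter-Glo, with luminescence imaged following a 10 min room-temperature step.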
GPT2 inh = GPT2 alanine aminotransferase inhibition; Q8TD30; Recombinant GPT2, coupled pyruvate oxidase/HRP Amplex Red fluorescence; Potency, µM (titrated, usually from 57.7 µM), inactives show top-dose activity change, negative = inhibition, most hits filed as inhibitors; actives 0.25% (n = 100,000); AID 1671188; also: nearly all actives have a fitted effect of over 60% in size
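Fluorescence of coupled pyruvate oxidase/HRP/Amplex Red system (50uM Amplex, 30 min, dark) reports pyruvate formed by GPT2. Enzyme reaction: 10ng/uL GPT2, 2mM L-alanine, 250uM a-KG, 30 min room temperature, pH 7.5; 50uM AOA control.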
Starred values were filed as active, the others as inactive; i = inactive; ? = inconclusive; · = no result given; [ ] = dose if it differs, or a comment. Shown are actives, neighbours in structure and some others; about 10% of the full set was active somewhere. Unless noted, calls follow the shape of the dose curve; as a rule, active = well fitted curve in the direction sought with a large enough effect; inconclusive = small, poorly fitted or top-dose-only effect, or another doubt; inactive = no such curve, though single readings can be large; an effect the other way counts as inactive or inconclusive. % is scaled to controls: 0 for no effect and ±100 for the full control effect; potency is read from the fitted curve at half-maximal effect.

SMILES	hNpr1 antagonist	HEK293 tox	FLuc inh	NIH3T3 tox	GPT2 inh
CN(C)c1ccc2nnc(-c3cc(C(=O)NCCc4ccccn4)ccn3)n2n1	0%[70.6 µM]	-13%[172 µM]	i	?	0%[88.5 µM]
COc1ccc(Nc2ccnc(N3CCN(C(=O)c4ccc(C)cc4)CC3)n2)cc1	·	13µM*	·	32µM*	-1%
O=C(C1CCCC1)N1CCn2c(nnc2-c2ccccc2)C1	5%[70.6 µM]	-11%[172 µM]	i	-31%[138 µM]	i
COc1ccc(Cl)cc1-c1ccc2c(c1)C(=O)N1CCN(C(=O)CN)C[C@H]1C(=O)N2	3%[70.6 µM]	?	i	100µM*	-17%[88.5 µM]
Cc1ccc(-c2noc(-c3nc(C4CC4)no3)n2)cc1	1%	-3%	i	3%	i
Cn1ncc2c(C(=O)Nc3cccc(C(F)(F)F)c3)cc(-c3ccc(C(F)(F)F)cc3)nc21	·	11µM*	·	7.9µM*	·
COc1ccc([C@@H]2CN(c3ncccc3C#N)C[C@H]2NC(C)=O)cc1	4%	-9%	i	-23%	3%
CCC(=O)N1CCN(c2nc3c(s2)CC(C(=O)Nc2cccc(C)c2C)CC3)CC1 (stereo not drawn)	-20%	40µM*	i	?	i
COc1cccc(CCC2CCCN(C(=O)c3ccc(OC)o3)C2)c1 (stereo not drawn)	-19%	35µM*	i	?	2%
COC[C@@H]1[C@H](C(=O)NCCC2=CCCCC2)CCC(=O)N1C	0%	-24%	i	-12%	-19%
COc1ccc(C2Cn3cnc(C(=O)N4CCC(C(=O)NCc5ccc(F)cc5)CC4)c3CO2)cc1 (stereo not drawn)	-1%	-3%	i	0%	-10%
CC1=C[C@@H](CNCc2ccncc2)[C@H](C(C)C)C[C@H]1Cc1nnc(-c2ccc([N+](=O)[O-])cc2)o1	-6%	40µM*	i	?	3%
O=C(NCCc1ccc(Cl)cc1)c1ccc2nnc(-c3cc(C(F)(F)F)cc(C(F)(F)F)c3)n2c1	·	20µM*	·	25µM*	i
COCCN1C(=O)CS(=O)(=O)C12CCN(C(=O)c1ccccc1F)CC2	5%	4%	i	-18%	i
CCCCc1cc(C[C@H]2CNCC[C@H]2CC(=O)Nc2nccs2)no1	-12%[70.6 µM]	?	63µM*	?	4%[88.5 µM]
COC(=O)[C@@H]1C[C@H](NC(=O)CCCc2cccs2)CN1C	1%	-16%	i	1%	2%
COc1ccc(CN2CC(C(C)(C)C)Oc3nc(C)ccc3C2=O)cc1 (stereo not drawn)	·	-19%[57.5 µM]	·	?	-5%[27.3 µM]
O=C(C[C@@H]1CCNC[C@@H]1Cc1cc(COc2ccccc2)on1)N1CCN(c2ccc(F)cc2)CC1	-16%	22µM*	i	25µM*	-9%
COc1ccccc1CN1CCc2ncc(C(=O)Nc3ccccc3)n2CC1	-1%[70.6 µM]	?	i	?	i
CCC1(N2CCN(S(=O)(=O)c3ccccc3Cl)CC2)CCN(S(C)(=O)=O)C1 (stereo not drawn)	1%	?	i	-27%	i
COc1ccc(F)cc1-c1ccc(CN2CCCCC2C(=O)NC2CCC2)cc1 (stereo not drawn)	·	35µM*	·	?	·
COc1ccc(C2Cn3nnc(C(=O)N4CCN(C(=O)c5cc(F)ccc5Cl)CC4)c3CO2)cc1 (stereo not drawn)	13µM*	?	i	?	i
CCCn1cc(-c2ccnc(NC3CCN(Cc4ccccn4)CC3)n2)c(C)n1	-6%	28µM*	i	?	i
O=C1Nc2ccccc2C12CCN(Cc1cccc3ccccc13)C2 (stereo not drawn)	·	79µM*	·	79µM*	-2%
COCc1nc(-c2ccc(OC3CN(C(=O)C(C)Oc4ccccc4)C3)cc2)no1 (stereo not drawn)	?	40µM*	i	?	2%
SMILES	hNpr1 antagonist	HEK293 tox	FLuc inh	NIH3T3 tox	GPT2 inh
Cc1noc([C@@H]2CN(C3CCCC3)C[C@H]2CO)n1	12%	i	i	3%	4%
O=C(Cn1ccc(=O)[nH]c1=O)N1CCC2(CCCN(C3CCCC3)C2=O)C1 (stereo not drawn)	15%	-1%	i	3%	-9%[11.5 µM]
O=C1CCN(Cc2cccnc2)CCCC(C(=O)NC2CCN(Cc3ccccc3)CC2)CCN1 (stereo not drawn)	5%	-12%	i	-23%	i
O=C1NC2(CCCN(Cc3ccsc3)C2)COc2ccccc21 (stereo not drawn)	-21%[70.6 µM]	79µM*	i	40µM*	i
COc1ccc(NC(=O)N2Cc3[nH]cnc3C[C@H]2c2nc(-c3ccc(F)cc3)no2)cc1	-30%[70.6 µM]	?	?	50µM*	0%[88.5 µM]
CC(C)C(=O)N[C@H]1C[C@@H](Cc2cc(COc3ccccc3)on2)C1(C)C	?	40µM*	?	63µM*	-7%[88.5 µM]
CC(C)c1nnc(C2CN(C(=O)c3ccoc3)CC23CCOCC3)o1 (stereo not drawn)	-12%	-5%	i	-11%	0%
O=C1c2c(nc(CNCc3ccc4c(c3)OCO4)n2Cc2ccccc2)NCCN1CCOc1ccccc1	-14%	?	i	40µM*	-17%
COc1ccccc1Nc1ccnc(N2CCN(C(=O)C3CC3)CC2)n1	·	?	·	?	1%
O=C(Cn1nc2c(cc1=O)CCCC2)NC1CCN(Cc2ccc(F)cc2)CC1	-1%	-4%	i	?	1%
COc1ccc(NC(=O)N2Cc3[nH]cnc3C[C@H]2c2nc(-c3ccc(C(F)(F)F)cc3)no2)cc1	-4%	?	?	?	-13%
COc1ccc(NC(=O)N2CC(Oc3ccc(-c4nc(-c5ccccc5)no4)cc3)C2)cc1	-29%	?	1.4µM*	-3%	-8%
O=C(Nc1cccnc1)[C@@H]1C[C@H](c2ccc(F)cc2)N(Cc2ccccc2Cl)C1	-24%[70.6 µM]	40µM*	i	45µM*	-5%[88.5 µM]
O=c1c2nc(-c3cccnc3)ccc2ncn1-c1ccc(F)cc1F	0%[70.6 µM]	71µM*	i	?	i
COc1ccc(-c2cc(C[C@@H]3CC[C@H](O)[C@@H](CNC4CCN(C)CC4)O3)no2)cc1	-25%[70.6 µM]	?	?	?	-10%[88.5 µM]
COCCNC(=O)C1(C)CCc2cnc(Nc3ccccc3)nc21 (stereo not drawn)	5%[70.6 µM]	?	i	79µM*	i
COc1ccc(C(=O)N2C[C@@H](Oc3cccnc3)C[C@H]2C(N)=O)cc1F	-1%	i	i	-2%	i
COc1ccc(CNC(=O)C[C@@H]2CCNC[C@@H]2Cc2cc(CC3CCCCC3)on2)cc1	?	28µM*	i	28µM*	?
CCOc1ccc(NC(=O)Cn2ccn3nc4c(c3c2=O)CC(C)CC4)cc1 (stereo not drawn)	2%	40µM*	i	32µM*	-6%
O=C(C1CCCC1)N1CCC2(CC1)CC(N(C(=O)c1ccccc1)C1CC1)CCO2 (stereo not drawn)	-14%	?	i	-28%	5%
O=C(NC[C@H]1O[C@@H](CO)[C@@H](O)[C@H]1N1CCOCC1)c1ccc(F)c(Cl)c1	0%[70.6 µM]	i	i	i	-2%[88.5 µM]

High-throughput results deposited in PubChem BioAssay by National Center for Advancing Translational Sciences (NCATS).
